Screening results: PubChem, National Center for Advancing Translational Sciences (NCATS)
IL-1B inflam inh – blocks inflammasome-driven IL-1 beta release; activity change, % at 57.5 µM; actives 4.7% (n = 360,000); THP-1 LPS/ATP IL-1B secretion, AlphaLISA, 16 h; hits give low values; in the data active means activity change below about -50%; inconclusive means mostly about -30% to -49%
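Secreted IL-1B measured by AlphaLISA bead assay after 16 h compound exposure of THP-1 cells; compounds (final up to 57.5 uM) added 1 h before LPS (250 ng/mL) and ATP (1.25 mM) stimulation; lower signal means less secretion.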
TDP1 block – blocks human tyrosyl-DNA phosphodiesterase 1. actives 0.28% (n = 350,000). recombinant TDP1, AlphaScreen DNA substrate cleavage. Potency, µM (highest dose often 130 µM), without a hit: at the highest dose activity change, negative = inhibition, hits mostly inhibitors. Q9NUW8; further: potency means the concentration at half of the fitted maximal effect; nearly all actives have a fitted effect of over 40% in size
Target sequence (Q9NUW8 whole entry, looked up): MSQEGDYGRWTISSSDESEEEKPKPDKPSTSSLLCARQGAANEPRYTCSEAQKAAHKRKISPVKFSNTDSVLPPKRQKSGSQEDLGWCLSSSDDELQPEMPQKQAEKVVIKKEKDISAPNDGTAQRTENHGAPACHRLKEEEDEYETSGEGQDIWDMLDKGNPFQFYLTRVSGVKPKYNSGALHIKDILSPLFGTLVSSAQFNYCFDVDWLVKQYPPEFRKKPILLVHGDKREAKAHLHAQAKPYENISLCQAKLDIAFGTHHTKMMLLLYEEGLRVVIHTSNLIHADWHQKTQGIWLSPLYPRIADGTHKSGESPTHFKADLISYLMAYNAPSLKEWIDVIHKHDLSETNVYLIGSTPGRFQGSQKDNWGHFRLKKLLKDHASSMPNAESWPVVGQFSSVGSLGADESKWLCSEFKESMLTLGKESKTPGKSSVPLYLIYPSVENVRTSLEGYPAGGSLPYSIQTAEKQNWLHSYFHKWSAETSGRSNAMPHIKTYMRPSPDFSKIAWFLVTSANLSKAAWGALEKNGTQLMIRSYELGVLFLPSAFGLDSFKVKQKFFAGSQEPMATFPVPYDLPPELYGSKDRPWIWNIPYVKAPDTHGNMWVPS
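Enzyme-compound mixtures sat 15 min at room temperature, followed by a 5 min reaction with 15 nM final substrate and 10 min with AlphaScreen beads. Recombinant human Tdp1 was used at 1 nM final.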
DT40 TDP1 no CPT – qHTS for Inhibitors of human tyrosyl-DNA phosphodiesterase 1 (TDP1): qHTS in cells in absence of CPT. Potency, µM (series often up to 46.2 µM), for the others: at the highest dose activity change, negative = growth inhibition, most hits filed as inhibitors. DT40 Tdp1-/- hTDP1 cells, no CPT, ATP luminescence, 48 h. AID 686978, 2013. actives 15% (n = 420,000); further: potency means the concentration at half of the fitted maximal effect; nearly all actives have a fitted effect of over 55% in size
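Growth kinetics read by CellTiter-Glo luminescence after ≥48 hr at 37 °C. Cells: DT40 Tdp1-/- stably carrying human TDP1, 400 per well, compound exposure in the absence of CPT (DMSO vehicle).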
DT40 TDP1 CPT – growth inhibition of DT40 Tdp1-/-;hTDP1 cells with camptothecin (screen for TDP1 inhibitors). chicken DT40 Tdp1-/-;hTDP1 cells + 20 nM CPT, ATP luminescence, 48 h. Potency, µM (doses to about 46.2 µM), without a hit: top-dose activity change, negative = growth inhibition, actives largely listed as inhibitors. actives 12% (n = 420,000); further: potency means the concentration at half of the fitted maximal effect; nearly all actives have a fitted effect of over 55% in size
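Chicken DT40 Tdp1-/- cells complemented with human TDP1, 400 cells/well, exposed to compounds plus 20 nM camptothecin for at least 48 h at 37 C; viability read as ATP content by CellTiter-Glo luminescence.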
ELG1 repair inh – blocks ELG1-dependent DNA repair in HEK293T cells; actives 2.3% (n = 330,000); Potency, µM (top dose mostly 46.1 µM), without a hit: top-dose activity change, negative = inhibition, usual class: inhibitors; HEK293T ELG1-luciferase reporter, luminescence, 16 h; DNA damage induced by 5-fluorouridine; further: potency means the concentration at half of the fitted maximal effect; nearly all actives have a fitted effect of over 55% in size
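Step one: seed 2,000 cells per well. Step two: pin-transfer compound or DMSO alongside 5-fluorouridine. Step three: incubate 16 hr, 37 °C, 5% CO2. Step four: add ONE-Glo, wait 30 min, read luminescence.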
Giardia kill – Giardia lamblia killing; activity change, % at 7.66 µM, hits read low; Giardia lamblia trophozoite viability; actives 0.15% (n = 340,000); in the data active means activity change below about -80%; inconclusive means between about -30% and that limit;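 further: parasites exposed to compound for two days anaerobically before the ATP read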
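Compounds were tested on trophozoites seeded at 100 cells/well and held 48 hrs at 37 deg C anaerobically. An ATP-based luminescent kit measured the remaining live cells.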
Starred values were filed as active, the others as inactive; u = inconclusive; x = not tested or not shown; [ ] = another dose, or the depositor's remark. In the library only some 19% were active in any assay of this set; here they are far more common. Unless noted, the call rests on the fitted dose curve; in most records, active means well fitted curve in the direction sought with a large enough effect; inconclusive means small, poorly fitted or top-dose-only effect, or another doubt; inactive means no such curve, though single readings can be large; an effect the other way counts as inactive or inconclusive. On the % scale 0 is the no-effect control and ±100 the full control effect.

SMILES | IL-1B inflam inh | TDP1 block | DT40 TDP1 no CPT | DT40 TDP1 CPT | ELG1 repair inh | Giardia kill
Cc1c(Cl)cccc1NC(=O)CNC(=O)Cc1c[nH]c2ccccc12 | 12 | 3% | -2% | -29% | 5% | 14
COc1ccc(C(CNC(=O)COc2ccc(Cl)cc2C)N2CCCCC2)cc1 (stereo not given) | 31 | 3% | -23% | u | -2% | -6
CN(C)C(CNC(=O)c1cccc(S(=O)(=O)NCc2ccccc2)c1)c1ccco1 (stereo not given) | -17 | -1% | -24% | -11% | 2% | 20
CCOC(=O)c1ccc(-n2c(N)c(C(=O)OC)c3nc4ccccc4nc32)cc1 | x | 7% | 7.3µM* | 5.8µM* | x | x
COc1cccc2sc(N(Cc3cccnc3)C(=O)c3ccco3)nc12 | x | 3% | u | 16µM* | x | x
COc1cccc2sc(N(CCCN(C)C)C(=O)c3sc4ccccc4c3Cl)nc12 | -67* | 5% | 18µM* | u | 2% | -9
Cc1ccnc(NC(=O)c2cccc(NC(=O)c3ccc(Cl)c(Cl)c3)c2)c1 | 42 | x | -29% | u | x | -7
O=C(O)c1ccc(-n2nc(C(F)(F)F)c3c2CCCC3)cc1 | u | -5% | 14% | 4% | 17% | -9
CC(C)CN(CC(C)C)C(=O)CC(=O)NC(=O)c1ccc(Cl)cc1 | -1 | -1% | -8% | 4% | -2% | 7
CN(C)CC#Cc1cncc(C(=O)NNC(=O)Nc2ccc(Cl)cc2)c1 | 2 | 3% | 12% | 4% | 0% | 1
CC(=O)Oc1ccc(OC(C)=O)c2c1CC(C)=C(C)C2 | -27 | x | 13µM* | 13µM* | -21% | -12
CCOC(=O)C1(CCOc2ccccc2)CCN(Cc2ccc(OC)cc2)CC1 | u | x | 21µM* | 15µM* | x | 12
COc1ccc(/C=C2\SC(=O)N(CC(=O)Nc3ccc(F)cc3)C2=O)cc1O | u | 3% | 15µM* | u | u | 7
CCc1ccccc1N(CC)C(=O)Cn1nc(Cc2ccncc2)c2ccccc2c1=O | x | 6% | u | u | x | x
COc1cc(OC)cc(C(=O)OCC(=O)NCc2ccco2)c1 | 0 | -8% | 14% | -13% | 0% | -6
COc1ccc(CCN2C(=O)CN(C3CCCCCC3)C(=O)C2c2ccc(Cl)cc2)cc1OC (stereo not given) | x | 10% | 18µM* | u | x | x
COc1ccc2c(c1)sc1ncc(C(=O)NCc3ccc(Cl)cc3)c(=O)n12 | x | 0% | 9% | 16% | x | x
CCOc1cc(/C=C\c2[nH]c(=O)[nH]c(=O)c2[N+](=O)[O-])ccc1OC(C)CC (stereo not given) | -92* | 4% | -6% | -19% | u | -26
Cc1ccc(CNC(=O)c2cn(C)c(=O)c3c2c2ccccc2n3C)o1 | 9 | 4% | u | u | -8% | 7
FC(F)(F)C1=Nc2cccc3cccc(c23)N1 | -16 | x | 4.6µM* | 4.1µM* | 12% | -4
CCCn1c(=O)c2sccc2n2c(CCCC(=O)Nc3ccc(Oc4ccc(Cl)cc4)cc3)nnc12 | x | 9% | 16µM* | 16µM* | x | x
COc1cccc(C(c2c(N)[nH]c(=S)[nH]c2=O)c2c(N)[nH]c(=S)[nH]c2=O)c1 | 3 | x | 10% | 13% | -12% | 19
CCN(CC)c1ccc(/C=N/N=C(N)N)c(O)c1 | 0 | 7% | 0.65µM* | 0.65µM* | -10% | 5
COc1ccc2cc(C(=O)Nc3ccccc3)sc(=O)c2c1OC | 0 | 16µM* | -20% | -23% | u | 19
O=C1NC(c2cccs2)Nc2ccccc21 (stereo not given) | 1 | -1% | 8.2µM* | 5.2µM* | -10% | -8
